Data from PubChem BioAssay (NCATS).
Inconclusive results are not listed. A call without a number means that no potency is given here. The source made the active and inactive calls. Calls follow the shape of the dose curve; as a rule, active = well fitted inhibition curve with a large enough effect; inconclusive = small, poorly fitted or top-dose-only effect; inactive = flat fitted curve, though single readings scatter.

Legend:
Test in all cases: qHTS profiling for inhibitors of Plasmodium falciparum proliferation (AID 504749); also: nearly all actives have a fitted effect of over 60% in size
Settings in all cases: P. falciparum in erythrocytes, SYBR Green DNA, 72 h; series mostly up to 28.7 µM
CP185 = test system: CP185
Procedure, shortened: (§1)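 SYBR Green fluorescence of parasite DNA, read after lysis and overnight dark incubation, measured growth over 72 h in erythrocyte culture at 0.3% parasitemia and 2.5% hematocrit. Data normalised to DMSO and 0.29 uM artemisinin, with plate-drift correction.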

CP191 = test system: CP191
Procedure, shortened: as §1

CP194 = test system: CP194
Procedure, shortened: as §1

CP201 = test system: CP201
Procedure, shortened: as §1

CP211 = test system: CP211
Procedure, shortened: as §1

CP215 = test system: CP215
Procedure, shortened: as §1

CP217 = test system: CP217
Procedure, shortened: as §1

CP237 = test system: CP237
Procedure, shortened: as §1

CP238 = test system: CP238
Procedure, shortened: as §1

CP250 = test system: CP250
Procedure, shortened: as §1

CP252 = test system: CP252
Procedure, shortened: as §1

CP256 = test system: CP256
Procedure, shortened: as §1

CP260 = test system: CP260
Procedure, shortened: as §1

CP262 = test system: CP262
Procedure, shortened: as §1

CP265 = test system: CP265
Procedure, shortened: as §1

CP266 = test system: CP266
Procedure, shortened: as §1

CP268 = test system: CP268
Procedure, shortened: as §1

CP192 = test system: CP192
Procedure, shortened: as §1

CP247 = test system: CP247
Procedure, shortened: as §1

CP203 = test system: CP203
Procedure, shortened: as §1
Potency is read from the fitted curve at half-maximal effect.

Compound	Potency (CP185)	Potency (CP191)	Potency (CP194)	Potency (CP201)	Potency (CP211)	Potency (CP215)	Potency (CP217)	Potency (CP237)	Potency (CP238)	Potency (CP250)	Potency (CP252)	Potency (CP256)	Potency (CP260)	Potency (CP262)	Potency (CP265)	Potency (CP266)	Potency (CP268)	Potency (CP192)	Potency (CP247)	Potency (CP203)
CN1C(=S)CN=C(c2ccccc2)c2cc(Cl)ccc21	inactive	inactive	inactive	inactive	inactive	inactive	inactive	inactive	inactive	inactive	inactive	inactive	inactive	inactive	inactive	inactive	inactive	–	–	–
CC(C)NCC(O)c1ccccc1Cl (stereo unspecified)	–	–	–	inactive	–	–	10 µM (active)	5.01 µM (active)	–	–	–	–	11.2 µM (active)	–	–	inactive	–	–	–	–
O=C1NCN(c2ccccc2)C12CCN(CC1COc3ccccc3O1)CC2 (stereo unspecified)	inactive	inactive	inactive	inactive	inactive	inactive	inactive	–	inactive	inactive	inactive	inactive	–	inactive	inactive	inactive	inactive	inactive	inactive	–
Cc1ccc(S(=O)(=O)N[C@@H](CCCCN)C(=O)CCl)cc1	–	8.91 µM (active)	–	inactive	inactive	inactive	–	–	–	7.94 µM (active)	–	7.94 µM (active)	–	–	–	inactive	inactive	inactive	5.62 µM (active)	inactive
CC(C)(N)Cc1ccc(Cl)cc1	inactive	inactive	–	inactive	inactive	inactive	inactive	8.91 µM (active)	inactive	inactive	inactive	inactive	inactive	inactive	–	inactive	–	inactive	inactive	–
CN1C[C@H](CNC(=O)OCc2ccccc2)C[C@@H]2c3cccc4c3c(cn4C)C[C@H]21	8.91 µM (active)	–	–	–	9.53 µM (active)	–	7.94 µM (active)	8.91 µM (active)	11.2 µM (active)	–	10 µM (active)	6.31 µM (active)	11.2 µM (active)	6.75 µM (active)	5.62 µM (active)	–	–	–	–	–
